# PLK1 PBD inh: qHTS for Inhibitors of PLK1-PDB (polo-like kinase 1 - polo-box domain): Primary Screen | Plk1 PBD binding of FITC phosphopeptide, fluorescence polarization | Potency, µM, for inactives: max response, negative = inhibition, most hits filed as inhibitors | hit rate 2.8% among 360,000 | AID 720504, 2013; also: potency is read from the fitted curve at half-maximal effect; series mostly up to about 57 µM; % is scaled to controls: 0 for no effect and ±100 for the full control effect; nearly all actives have a fitted effect of over 65% in size
# JMJD2A Tudor inh: qHTS Assay for Inhibitors of JMJD2A-Tudor Domain; Lysine-specific demethylase 4A (Homo sapiens), O75164; hit rate 4.4% among 390,000; Potency, µM (highest dose often 114 µM), for inactives: top-dose activity change, negative = inhibition, usual class: inhibitors; AlphaScreen JMJD2A-Tudor / H3K4me3 peptide binding; also: potency is read from the fitted curve at half-maximal effect; % is scaled to controls: 0 for no effect and ±100 for the full control effect; nearly all actives have a fitted effect of over 50% in size
# G9a inh: qHTS Assay for Inhibitors of Histone Lysine Methyltransferase G9a; Histone-lysine N-methyltransferase EHMT2 (Homo sapiens), Q96KQ7; G9a H3K9 monomethylation, AlphaScreen, 2 h; Potency, µM (highest dose often 102 µM), for the others: top-dose activity, negative = inhibition, hits mostly inhibitors; hit rate 8.8% among 350,000; AID 504332, 2011; also: potency is read from the fitted curve at half-maximal effect; % is scaled to controls: 0 for no effect and ±100 for the full control effect; nearly all actives have a fitted effect of over 75% in size
# Target sequence (Q96KQ7 913-1193 limits assumed): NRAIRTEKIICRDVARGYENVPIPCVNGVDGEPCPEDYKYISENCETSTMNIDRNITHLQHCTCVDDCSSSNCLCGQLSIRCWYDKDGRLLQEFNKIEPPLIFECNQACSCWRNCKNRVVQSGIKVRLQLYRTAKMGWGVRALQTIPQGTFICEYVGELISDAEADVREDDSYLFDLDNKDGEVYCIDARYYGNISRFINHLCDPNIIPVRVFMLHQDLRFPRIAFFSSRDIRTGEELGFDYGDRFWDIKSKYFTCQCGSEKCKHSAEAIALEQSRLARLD
#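 Quantitative HTS format: methyltransferase activity on a biotin-tagged H3K9 peptide is measured by AlphaScreen, using a rabbit anti-monomethyl-H3K9 antibody with streptavidin donor and anti-IgG acceptor beads. Final levels are 20 nM enzyme, 500 nM peptide, 20 uM SAM; 2 h RT.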
# PI5P4Ka inh: qHTS for Inhibitors of phosphatidylinositol 5-phosphate 4-kinase (PI5P4K) | PI5P4Kalpha enzyme, ADP-Glo luminescence, 60 min; stronger effect = lower value | max response, % | hit rate 1.2% among 330,000 | Phosphatidylinositol 5-phosphate 4-kinase type-2 alpha (Homo sapiens), P48426 | AID 652105, 2013; active = max response of -50% or lower; inconclusive = between -30% and -50%; inactive = -30% or higher; also: value at the top dose of about 77 µM; % is scaled to controls: 0 for no effect and ±100 for the full control effect
# Target sequence (P48426 whole entry, looked up): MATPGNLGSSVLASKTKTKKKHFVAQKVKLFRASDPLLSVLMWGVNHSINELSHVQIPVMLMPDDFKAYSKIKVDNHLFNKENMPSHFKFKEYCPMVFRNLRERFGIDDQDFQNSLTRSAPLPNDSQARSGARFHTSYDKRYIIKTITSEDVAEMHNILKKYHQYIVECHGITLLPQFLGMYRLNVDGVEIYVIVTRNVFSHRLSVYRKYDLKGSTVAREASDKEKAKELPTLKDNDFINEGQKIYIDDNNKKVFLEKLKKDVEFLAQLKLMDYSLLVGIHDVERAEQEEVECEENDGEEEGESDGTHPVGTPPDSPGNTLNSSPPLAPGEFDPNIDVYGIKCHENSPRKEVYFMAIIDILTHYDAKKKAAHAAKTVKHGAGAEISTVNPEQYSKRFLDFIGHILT
#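 Quantitative HTS of the MLSMR library against PI5P4Kalpha with substrate. ATP added last at 5 microM final; room temperature, 60 minutes. Remaining ATP depleted, ADP converted and read as luminescence.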
# BAZ2B block: qHTS Assay for Inhibitors of BAZ2B; AlphaScreen BAZ2B-H3K14Ac peptide displacement; Potency, µM (series often up to 114 µM), inactives show top-dose activity change, negative = inhibition, most hits filed as inhibitors; hit rate 4.4% among 360,000; also: potency is read from the fitted curve at half-maximal effect; % is scaled to controls: 0 for no effect and ±100 for the full control effect; nearly all actives have a fitted effect of over 60% in size
#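 Protein-peptide AlphaScreen: BAZ2B 50 nM, b-H3K14Ac 50 nM, 1x PBS pH 7.4 + 0.01% Tween-20. Preincubation 30 min RT; cpd 30 min RT (top 110 uM); beads 20 min RT, light-protected.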
# HP1b binding inh: HTS for Inhibitors of HP1-beta Chromodomain Interactions with Methylated Histone Tails; Potency, µM (titrated, usually from 114 µM), without a hit: at the top dose activity change, negative = inhibition, hits mostly inhibitors; hit rate 0.56% among 390,000; Chromobox protein homolog 1 (Homo sapiens), P83916; AID 540317, 2011; AlphaScreen HP1-beta / biotin-H3K9me3 peptide binding; also: potency is read from the fitted curve at half-maximal effect; nearly all actives have a fitted effect of over 70% in size
#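 AlphaScreen: HP1-beta (50 nM) preformed 30 min with biotin-H3(1-18)K9me3 peptide (50 nM) in PBS pH 7.4, 0.01% Tween-20. Compound added for 30 min at RT, then streptavidin donor/nickel chelate acceptor beads (10 ug/mL) for 30 min.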
# Active calls of the source: *; ? = inconclusive; . = no result shown; ! = not confirmed by another sample; [ ] = dose if it differs, or a comment. This is a sample that favours compounds with a hit; in the whole collection about 12% have one here. Unless noted, calls follow the shape of the dose curve; as a rule, active = well fitted curve in the direction sought with a large enough effect; inconclusive = small, poorly fitted or top-dose-only effect, or another doubt; inactive = no such curve, though single readings can be large; an effect the other way counts as inactive or inconclusive.
SMILES,PLK1 PBD inh,JMJD2A Tudor inh,G9a inh,PI5P4Ka inh,BAZ2B block,HP1b binding inh
O=C(COC(=O)c1cc(Cl)ccc1[N+](=O)[O-])NCc1ccc(Cl)cc1Cl,-6.8%,?,?,3.4,?,?
C/C(=N\NC(N)=S)C1(C)CCCCC1,-12.1%,35.5µM*,50.1µM*,1.6,-34.8%,-17.0%
COc1cccc(Nc2n[nH]c(=S)s2)c1,23.8µM*,3.16µM*,1.41µM*,-81.7*,?,?
CCCNC(=O)NCCc1c(C)[nH]c2ccccc12,-8.8%,-18.6%,0.1%,4.9,0.3%,15.6%
Nc1nc2c(s1)CC(c1ccccc1)CC2 (stereo not drawn),?,5.5%[11.4 µM],50.1µM*,1.1,?,-2.0%
CCCC(=O)Nc1nnc(S(=O)(=O)N(C)Cc2ccc(Cl)cc2)s1,.,-9.0%,-3.6%[59 µM],.,-14.8%,18.0%
C=C(C)CC1N(c2cccc(OC)c2)C(=O)C2C(C(=O)O)C3C=CC21O3 (stereo not drawn),26.7µM*,-23.2%,1.5%,-1.6,2.7%,16.6%
CCc1c(C(=O)NCCc2ccc(N3CCCCC3)cc2)[nH]c2ccc(Cl)cc12,.,.,28.2µM*,.,.,.
Cc1nc2ccc(Cl)cc2n1C,3.6%,.,.,3.6,.,.
CN(C)c1ccc(C(CNS(=O)(=O)c2ccc(F)c(F)c2)c2c[nH]c3ccccc23)cc1 (stereo not drawn),-2.6%,22.4µM*,39.8µM*,7.1,22.4µM*,31.6µM*
Cc1ccc(-c2nnn(CC(=O)N(CC(=O)NCc3ccccc3)c3cccc(C)c3C)n2)o1,-3.4%,-31.1%,3.55µM*,.,?,1.8%
O=C(Nc1ccccc1N1CCOCC1)c1cc(-c2ccco2)nc2ccccc12,-11.7%,?,?,?,50.1µM*,?
O=C(NCCN1CCCCC1)Nc1ccc(F)cc1F,-3.4%,2.1%,44.8%,1.8,-1.9%,43.2%
Cc1c(C)n(C(=O)CSc2nc3ccccc3[nH]2)c2ccccc12,-18.1%,?,50.1µM*,-9.6,?,2.2%
COc1ccc([N+](=O)[O-])cc1NS(=O)(=O)Cc1ccccc1,-0.9%,-2.3%,-6.2%,0.8,-5.8%,25.3%
O=C[C@@H]1CCCN1C(=O)[C@@H]1CCCN1C(=O)OCc1ccccc1,.,.,8.91µM*,.,.,.
Cc1cc2oc(C(=O)NCCc3ccc(S(N)(=O)=O)cc3)cc(=O)c2cc1C,26.7µM*,?,-9.4%,-28.6,-1.6%,8.7%
COC(=O)CCc1c(C)[nH]c(=S)[nH]c1=O,-1.3%,-13.9%,?,0.9,0.3%,15.7%
CCOc1ccc(CCNC(=O)Cn2c(-c3cccs3)cc3ccccc32)cc1,.,-9.6%,11.6%[59 µM],.,3.2%,23.7%
CCN(CC)C(=O)C1=C(C)N(Cc2ccc(F)cc2)C(=O)C(CC(=O)NCCN2CCOCC2)C1 (stereo not drawn),5.4%,.,.,1.3,.,.
CCOc1ccccc1NC(=O)c1nc(S(=O)(=O)Cc2cccc(C)c2)ncc1Cl,?,?,56.2µM*!,-0.4,-30.1%,28.9%
O=C(Cc1cccs1)N1CCN(S(=O)(=O)c2cc(Cl)ccc2Cl)CC1,0.9%,-5.5%,3.5%,3.9,-6.1%,20.2%
COC(=O)C[C@H]1CC[C@H](NS(=O)(=O)c2cn(C)cn2)[C@@H](CO)O1,-16.5%,.,.,1.2,.,.
CCc1cccc(C)c1NC(=S)NCCc1c(C)[nH]c2ccc(C)cc12,-1.1%,44.7µM*,44.7µM*,4.3,25.1µM*,?
CCN(Cc1cccs1)C(=O)CN1C(=O)NC(c2ccccc2)(c2ccccc2)C1=O,-12.7%,-29.7%,7.94µM*,-3.4,-3.6%,7.2%
SMILES,PLK1 PBD inh,JMJD2A Tudor inh,G9a inh,PI5P4Ka inh,BAZ2B block,HP1b binding inh
CNC(=O)c1cccn1-c1ccsc1C(=O)OC,3.77µM*,-32.9%[11.4 µM],-0.4%,?,-5.3%,4.5%
COc1ccc(N2CCN(C(=O)CSc3ncccc3-c3nc4ccccc4[nH]3)CC2)cc1,-16.2%,?,25.1µM*,.,?,-14.6%
COc1ccc(CCNC(=O)CSc2ccc3ccccc3c2)cc1OC,-2.7%,-19.5%,25.1µM*,-21.2,2.5%,33.1%
COc1ccc(Cc2nnc(NC(=O)Cc3cccs3)s2)cc1OC,?,-34.6%[57.1 µM],?,-92.0*,28.2µM*,?
O=C(COC(=O)C1CC(=O)N(Cc2ccco2)C1)Nc1ccccc1[N+](=O)[O-] (stereo not drawn),-7.5%,-20.1%,-43.3%,-0.1,-3.5%,-9.3%
Cc1cc(-c2csc(NC(=O)c3ccc(=O)n(C)n3)n2)c(C)n1CC1CCCO1 (stereo not drawn),-8.0%,-24.3%,?,-3.4,?,25.8%
CCN1CCCC1CNC(=S)Nc1ccc(C(C)=O)cc1 (stereo not drawn),?,-30.4%,39.8µM*,-13.8,-26.9%,15.7%
CC(=O)Nc1ccc(NC(=O)c2nc(S(=O)(=O)Cc3ccccc3)ncc2Cl)cc1,16.8µM*,0.4%,-11.6%[0.501 µM],1.5,-29.8%,46.6%
CN(C)CCCNC(=O)C[C@H]1C[C@H](C(=O)N2CCCCC2)[C@@]2(CCc3ccccc3)c3[nH]c4cc(-c5ccco5)ccc4c3CCN2C1=O,-10.4%,50.1µM*,.,-1.1,.,?
O=C(NC(=S)N1CCN(C/C=C/c2ccccc2)CC1)c1c(F)cccc1F,1.3%,-15.7%,?,-4.6,-29.4%,13.0%
CC(C)N(Cc1ccccc1)C(=O)CN1C(=O)CSc2ccc(S(=O)(=O)N3CCCC3)cc21,.,-23.8%,-32.5%[59 µM],.,-16.8%,-9.0%
O=C(Nc1cccs1)N1CCN(c2ncccn2)CC1,?,-10.4%,39.8µM*,1.1,-6.0%,26.9%
COc1ccc(CCNC(=O)C2=CCN(S(=O)(=O)c3ccc(F)cc3)CC2)cc1OC,-17.9%,-14.5%,?,-0.9,-3.5%,16.9%
Cc1oc(-c2ccccc2Cl)nc1Cn1c(SCc2cccc(F)c2)nc2cccnc21,.,-34.0%,11.3%[59 µM],.,-1.6%,25.0%
CCCCn1c(SCC(=O)Nc2ccc3c(c2)CCC3)nc2ccccc2c1=O,29.9µM*,-23.4%,-13.6%[59 µM],6.3,-16.0%,15.4%
CCCCNc1nc(Oc2ccc(=O)n(C)n2)nc(N(C)C)n1,.,-16.7%,-1.8%[59 µM],.,-0.6%,4.6%
Cc1ccc(OCC(=O)N/N=C/c2ccco2)cc1,-1.1%,-15.3%,5.2%,.,6.0%,11.8%
COc1ccc(Cc2c(-c3ccco3)nc3c(C)cc(Br)cn23)c(C)c1,-8.5%,.,.,?,.,.
COc1ccc(CSc2nc3ncccc3[nH]2)cc1,.,-10.2%,-33.5%[59 µM],.,0.3%,28.7%
CCCCCn1c(=O)c2ccccc2n2c(=S)[nH]nc12,18.9µM*,6.31µM*,1.41µM*,-19.0,-33.2%,0.2%

# Screens deposited in PubChem by National Center for Advancing Translational Sciences (NCATS).
